Results filed as inconclusive are left out. Calls of active or inactive are those of the source. Unless noted, the call rests on the fitted dose curve; in most records, active means well fitted curve in the direction sought with a large enough effect; inconclusive means small, poorly fitted or top-dose-only effect, or another doubt; inactive means no such curve, though single readings can be large; an effect the other way counts as inactive or inconclusive.
Legend:
[1] = target: Lysosomal acid glucosylceramidase (Homo sapiens) (UniProt P04062); assay: Glucocerebrosidase-p2 (AID 348; in the data active means potency below about 10 µM; further: potency means the concentration at half of the fitted maximal effect); conditions: purified GBA, blue fluorogenic substrate, 40 min
Lysosomal acid glucosylceramidase (Homo sapiens), sequence (P04062 whole entry, looked up): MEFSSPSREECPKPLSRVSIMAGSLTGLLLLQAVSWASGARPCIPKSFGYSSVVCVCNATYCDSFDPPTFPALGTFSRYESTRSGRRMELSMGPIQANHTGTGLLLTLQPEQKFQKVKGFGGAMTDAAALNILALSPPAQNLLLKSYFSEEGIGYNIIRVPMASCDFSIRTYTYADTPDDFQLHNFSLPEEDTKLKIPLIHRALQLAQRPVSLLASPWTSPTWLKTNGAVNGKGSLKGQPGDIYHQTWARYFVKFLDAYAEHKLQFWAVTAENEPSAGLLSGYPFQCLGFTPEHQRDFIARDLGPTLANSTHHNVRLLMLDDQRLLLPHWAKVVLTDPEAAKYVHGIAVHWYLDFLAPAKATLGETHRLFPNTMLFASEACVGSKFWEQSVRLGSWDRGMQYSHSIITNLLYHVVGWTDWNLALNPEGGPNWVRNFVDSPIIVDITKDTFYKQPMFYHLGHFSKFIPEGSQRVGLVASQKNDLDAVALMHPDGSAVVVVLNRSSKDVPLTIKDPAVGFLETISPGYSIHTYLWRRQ
Procedure, shortened: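 Normal human glucocerebrosidase (0.2 nM) with blue fluorogenic substrate (80 uM final) in citrate/phosphate pH 5.9 with 10mM sodium taurocholate, 0.01% tween-20; 40 min RT, NaOH/glycine stop; fluorescence Ex 365/Em 440; AC50 from a titration from 0.6 nM upwards.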

[2] = AP1 Signaling Pathway (AID 357; active means well fitted curve in either direction with a large enough effect, not every such curve was filed as active;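 further: ME-180 reporter cells stimulated with EGF at its EC50 level; on the % scale 0 is the no-effect control and ±100 the full control effect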); conditions: ME-180 AP-1-bla reporter, EGF-induced, beta-lactamase ratio, 5 h; at 7.69 µM (top of the series) unless noted
Procedure, shortened: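 Beta-lactamase reporter under AP-1 response element, ME-180 background. Stimulus: EC50 EGF. Compound exposure 5 h, 37 °C. Detection: CCF4, 2.5 h RT, 460/530 nm. Values: AC50 from titration.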

[3] = target: Cytochrome P450 1A2 (Homo sapiens) (UniProt P05177); assay: p450-cyp1a2 (AID 410; calls by dose curve; further: potency means the concentration at half of the fitted maximal effect;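 on activity change, negative = inhibition: -100% = full effect of reference inhibitor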); conditions: recombinant CYP1A2, luciferin-ME demethylation, luminescence; series mostly up to 57 µM
Cytochrome P450 1A2 (Homo sapiens), sequence (P05177 whole entry, looked up): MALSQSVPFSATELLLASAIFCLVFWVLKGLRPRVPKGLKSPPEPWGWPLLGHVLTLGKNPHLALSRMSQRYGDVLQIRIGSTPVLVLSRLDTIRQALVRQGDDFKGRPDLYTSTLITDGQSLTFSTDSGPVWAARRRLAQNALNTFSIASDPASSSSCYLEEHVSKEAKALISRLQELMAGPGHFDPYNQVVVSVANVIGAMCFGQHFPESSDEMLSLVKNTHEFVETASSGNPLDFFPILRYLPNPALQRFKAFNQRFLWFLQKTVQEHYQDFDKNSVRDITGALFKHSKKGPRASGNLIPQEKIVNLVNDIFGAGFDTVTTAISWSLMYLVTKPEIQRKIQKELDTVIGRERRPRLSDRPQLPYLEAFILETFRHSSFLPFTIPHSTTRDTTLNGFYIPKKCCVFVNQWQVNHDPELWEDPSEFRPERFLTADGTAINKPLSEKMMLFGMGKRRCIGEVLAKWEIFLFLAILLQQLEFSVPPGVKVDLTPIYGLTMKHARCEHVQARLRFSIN
Procedure, shortened: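 Luminescent demethylation readout: Luciferin-ME (100uM, equal to Km) turned over by 20nM CYP1A2 for 60 min at room temperature after NADPH regeneration addition, following 10 min compound preincubation. Normalization used 57 uM furafylline as full inhibition.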

[4] = NFAT Signaling Pathway (AID 444; active means well fitted curve in either direction with a large enough effect, not every such curve was filed as active;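 further: carbachol stimulus at about its EC50 of 1 µM final; on the % scale 0 is the no-effect control and ±100 the full control effect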); conditions: Jurkat NFAT-bla M1, carbachol, beta-lactamase ratio, 5 h; at 7.69 µM (top of the series) unless noted
Procedure, shortened: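 Jurkat cells carrying an NFAT-driven β-lactamase reporter and co-transfected muscarinic M1 receptor were treated with compound plus carbachol (1 uM final, an EC50 level) for 5 h at 37 °C. CCF4 loading followed for 1 h at RT; 460/530 nm ratio gave %activity.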

[5] = Stat Signaling Pathway (AID 446; active means well fitted curve in either direction with a large enough effect, not every such curve was filed as active;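 further: ME-180 cervical cancer cells given 40 pM IL-6 alongside compound; SIE-controlled beta-lactamase reporter measured as 460/530 nm FRET emission ratio; on the % scale 0 is the no-effect control and ±100 the full control effect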); conditions: ME-180 (cervical carcinoma) SIE beta-lactamase reporter, IL-6 stimulated, 5 h; at 7.69 µM (top of the series) unless noted
Procedure, shortened: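 FRET read-out (405 nm excitation, 460/530 nm emission) of a beta-lactamase reporter under a STAT-inducible element in ME-180 cervical carcinoma cells. Cells with compound receive 40 pM IL-6 for 5 h. Values are normalised to AC90 stimulation and AC90 JAK-inhibitor controls.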

[6] = target: Glucocorticoid receptor (Homo sapiens) (UniProt P04150); assay: GR-EFC Redistribution (AID 451; calls by dose curve; further: potency means the concentration at half of the fitted maximal effect); conditions: CHO-K1 GR-EFC translocation, beta-gal luminescence, 2 h
Glucocorticoid receptor (Homo sapiens), sequence (P04150 whole entry, looked up, the tested form may be a part): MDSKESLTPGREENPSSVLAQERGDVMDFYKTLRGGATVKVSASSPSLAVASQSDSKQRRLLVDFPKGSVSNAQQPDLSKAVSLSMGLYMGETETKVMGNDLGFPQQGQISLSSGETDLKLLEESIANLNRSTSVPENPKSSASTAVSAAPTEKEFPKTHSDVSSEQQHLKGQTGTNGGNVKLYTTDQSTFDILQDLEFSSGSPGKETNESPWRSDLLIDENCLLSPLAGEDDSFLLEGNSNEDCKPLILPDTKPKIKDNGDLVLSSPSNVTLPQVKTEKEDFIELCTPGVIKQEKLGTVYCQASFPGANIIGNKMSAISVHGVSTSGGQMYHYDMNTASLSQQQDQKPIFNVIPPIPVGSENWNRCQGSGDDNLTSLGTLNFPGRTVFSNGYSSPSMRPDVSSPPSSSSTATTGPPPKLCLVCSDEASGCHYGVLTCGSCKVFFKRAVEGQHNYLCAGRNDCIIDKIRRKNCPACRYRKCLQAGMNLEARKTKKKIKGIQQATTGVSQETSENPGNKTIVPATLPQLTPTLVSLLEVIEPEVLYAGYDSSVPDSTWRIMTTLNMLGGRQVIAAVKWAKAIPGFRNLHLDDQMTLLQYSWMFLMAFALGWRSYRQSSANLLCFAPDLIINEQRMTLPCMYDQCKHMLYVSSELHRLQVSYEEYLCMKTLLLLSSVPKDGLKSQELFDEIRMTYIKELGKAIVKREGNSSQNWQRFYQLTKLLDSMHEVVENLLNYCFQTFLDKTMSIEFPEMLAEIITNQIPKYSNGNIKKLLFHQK
Procedure, shortened: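 CHO-K1 cells stably expressing nuclear-localized β-gal enzyme acceptor and GR fused C-terminally to the enzyme donor fragment; ligand-driven nuclear translocation restores β-gal by complementation. Compounds titrated up to 46 uM final, 2 h at 37 °C; luminescence read.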

[7] = target: Cytochrome P450 3A4 (Homo sapiens) (UniProt P08684); assay: qHTS Assay for Activators of Cytochrome P450 3A4 (AID 885); conditions: recombinant CYP3A4, Luciferin-PPXE luminescence, 60 min; series mostly up to 57.1 µM; further: nearly all actives have a fitted effect of over 65% in size
Cytochrome P450 3A4 (Homo sapiens), sequence (P08684 whole entry, looked up): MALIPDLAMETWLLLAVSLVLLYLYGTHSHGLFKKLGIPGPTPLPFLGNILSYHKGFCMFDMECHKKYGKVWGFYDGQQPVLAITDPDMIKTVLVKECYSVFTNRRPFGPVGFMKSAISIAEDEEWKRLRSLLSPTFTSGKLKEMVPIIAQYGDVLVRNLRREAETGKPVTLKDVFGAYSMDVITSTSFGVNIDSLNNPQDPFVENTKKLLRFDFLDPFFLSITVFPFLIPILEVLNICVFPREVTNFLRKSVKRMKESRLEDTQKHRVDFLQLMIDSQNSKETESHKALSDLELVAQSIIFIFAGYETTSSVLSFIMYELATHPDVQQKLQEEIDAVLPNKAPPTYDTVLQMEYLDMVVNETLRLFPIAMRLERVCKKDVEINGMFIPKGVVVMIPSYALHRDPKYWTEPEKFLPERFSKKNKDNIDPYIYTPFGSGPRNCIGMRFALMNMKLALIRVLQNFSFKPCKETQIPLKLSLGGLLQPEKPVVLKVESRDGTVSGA
Procedure, shortened: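 Luminescent readout of luciferin formed from 25 uM Luciferin-PPXE (KM level) by 20 nM CYP3A4 in 200 mM KPO4, with 60 min NADPH-driven reaction at room temperature after 10 min compound exposure. Ketoconazole (57 uM) defined 100% inhibition.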

[8] = Primary qHTS for small molecule stabilizers of the endoplasmic reticulum resident proteome: Secreted ER Calcium Modulated Protein (SERCaMP) assay (AID 1508630); conditions: SH-SY5Y GLuc-SERCaMP (Gaussia luciferase released on ER calcium loss) secretion, thapsigargin, luminescence; series mostly up to 38.4 µM; further: on the % scale 0 is the no-effect control and ±100 the full control effect
Procedure, shortened: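 The SH-SY5Y reporter protocol was run at 3 concentrations up to 38.3 uM (primary) or 11 concentrations (follow-up): 16 h compound, 100 nM thapsigargin for 4 h, then extracellular luciferase luminescence.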

[9] = target: Rap guanine nucleotide exchange factor 3 (Homo sapiens) (UniProt O95398); assay: Confirmatory qHTS for antagonist of cAMP-regulated guanine nucleotide exchange factor 3 (EPAC1) (AID 1645880); conditions: EPAC1 Rap1B-BODIPY-GDP exchange, fluorescence; series mostly up to 115 µM;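 further: plate controls were DMSO only for no effect and full effect of the ATA control for full effect; nearly all actives have a fitted effect of over 55% in size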
Rap guanine nucleotide exchange factor 3 (Homo sapiens), sequence (O95398 whole entry, looked up): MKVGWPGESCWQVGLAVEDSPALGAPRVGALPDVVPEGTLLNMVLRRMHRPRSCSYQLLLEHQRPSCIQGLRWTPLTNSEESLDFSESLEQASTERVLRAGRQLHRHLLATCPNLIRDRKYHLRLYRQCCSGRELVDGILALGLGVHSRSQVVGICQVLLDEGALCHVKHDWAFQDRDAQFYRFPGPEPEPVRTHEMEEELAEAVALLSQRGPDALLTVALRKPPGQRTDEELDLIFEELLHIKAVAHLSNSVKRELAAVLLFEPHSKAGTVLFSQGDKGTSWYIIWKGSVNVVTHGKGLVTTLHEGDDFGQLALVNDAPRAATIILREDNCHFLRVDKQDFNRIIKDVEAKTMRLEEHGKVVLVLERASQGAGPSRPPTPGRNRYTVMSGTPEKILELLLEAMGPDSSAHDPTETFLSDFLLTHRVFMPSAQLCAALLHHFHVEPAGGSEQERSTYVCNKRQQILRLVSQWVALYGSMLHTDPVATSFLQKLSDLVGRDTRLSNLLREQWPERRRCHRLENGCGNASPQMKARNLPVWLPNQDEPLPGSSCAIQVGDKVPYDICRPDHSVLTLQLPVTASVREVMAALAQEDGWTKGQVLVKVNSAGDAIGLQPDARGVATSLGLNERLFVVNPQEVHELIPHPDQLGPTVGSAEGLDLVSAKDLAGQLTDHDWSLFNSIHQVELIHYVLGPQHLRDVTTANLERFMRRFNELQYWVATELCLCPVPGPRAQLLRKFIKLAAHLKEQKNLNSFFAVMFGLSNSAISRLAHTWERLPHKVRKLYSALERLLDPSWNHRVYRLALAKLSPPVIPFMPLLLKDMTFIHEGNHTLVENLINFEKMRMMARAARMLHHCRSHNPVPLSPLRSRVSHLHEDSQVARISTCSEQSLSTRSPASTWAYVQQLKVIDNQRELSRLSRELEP
Procedure, shortened: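 Released BODIPY-GDP fluoresces less than Rap1-bound BODIPY-GDP; the signal is followed at 480/540 nm at 5-min intervals over 30 min, after 5 min at room temperature. Reactions contain 100 nM EPAC1, 250 nM RAP1B-BODIPY-GDP and 50 uM GDP; results are normalized to ATA and DMSO.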

[10] = target: Rap guanine nucleotide exchange factor 3 (Homo sapiens) (UniProt O95398); assay: Confirmatory qHTS for agonist of cAMP-regulated guanine nucleotide exchange factor 3 (EPAC1) (AID 1645881); conditions: EPAC1 Rap1B BODIPY-GDP exchange fluorescence; series mostly up to 154 µM;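 further: EPAC1 catalysed release of BODIPY-GDP from Rap1B seen as fluorescence loss; 100% = effect of cAMP agonist control; nearly all actives have a fitted effect of over 75% in size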
[11] = target: Rap guanine nucleotide exchange factor 4 (Homo sapiens) (UniProt Q8WZA2); assay: Confirmatory qHTS for agonist of cAMP-regulated guanine nucleotide exchange factor 4 (EPAC2) (AID 1645884); conditions: EPAC2 GEF activity, Rap1B-BODIPY-GDP fluorescence; series mostly up to 154 µM;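 further: nucleotide exchange releases bodipy-GDP from Rap1 and this lowers its fluorescence; on the % scale 0 is the no-effect control and ±100 the full control effect; nearly all actives have a fitted effect of over 65% in size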
[12] = target: Rap guanine nucleotide exchange factor 4 (Homo sapiens) (UniProt Q8WZA2); assay: Confirmatory qHTS for antagonist of cAMP-regulated guanine nucleotide exchange factor 4 (EPAC2) (AID 1645885); conditions: EPAC2 Rap1B-BODIPY-GDP exchange fluorescence, biochemical; series mostly up to 114 µM; further: nearly all actives have a fitted effect of over 25% in size; further: potency means the concentration at half of the fitted maximal effect
[13] = target: Glucocorticoid receptor (Homo sapiens) (UniProt P04150); assay: GR-GFP Redistribution (AID 450;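 active means compounds whose dose series gives a full or clear partial fitted curve of increased nuclear translocation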; further: potency means the concentration at half of the fitted maximal effect); conditions: U2OS GR-GFP nuclear translocation, laser cytometry, 2 h
[14] = target: Mitogen-activated protein kinase 10 (Mus musculus) (UniProt Q61831); assay: JNK3 AlphaScreen Assay (AID 530; active means well fitted curve in either direction with a large enough effect, not every such curve was filed as active); conditions: JNK3 lysate, c-Jun phosphorylation; series mostly up to 57.1 µM
Procedure, shortened: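 Phosphorylation of biotinylated GST-cJun(1-79) at Ser73 is measured by AlphaScreen proximity luminescence. Enzyme is JNK3 in HepG2 lysates activated with interleukin-1beta and tumor necrosis factor alpha; ATP is 10 uM final.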

[15] = target: 3',5'-cyclic-AMP phosphodiesterase 4B (Homo sapiens) (UniProt Q07343); assay: qHTS Assay for Inhibitors of PDE-IV (AID 607; active means well fitted activation curve with a large enough effect in the main read-out, with a control signal flat, not every such curve was filed as active; further: % of control where 0% means no effect); conditions: HEK293 ACTOne CNG channel cells, membrane potential fluorescence; series mostly up to 22.9 µM
3',5'-cyclic-AMP phosphodiesterase 4B (Homo sapiens), sequence (Q07343 whole entry, looked up): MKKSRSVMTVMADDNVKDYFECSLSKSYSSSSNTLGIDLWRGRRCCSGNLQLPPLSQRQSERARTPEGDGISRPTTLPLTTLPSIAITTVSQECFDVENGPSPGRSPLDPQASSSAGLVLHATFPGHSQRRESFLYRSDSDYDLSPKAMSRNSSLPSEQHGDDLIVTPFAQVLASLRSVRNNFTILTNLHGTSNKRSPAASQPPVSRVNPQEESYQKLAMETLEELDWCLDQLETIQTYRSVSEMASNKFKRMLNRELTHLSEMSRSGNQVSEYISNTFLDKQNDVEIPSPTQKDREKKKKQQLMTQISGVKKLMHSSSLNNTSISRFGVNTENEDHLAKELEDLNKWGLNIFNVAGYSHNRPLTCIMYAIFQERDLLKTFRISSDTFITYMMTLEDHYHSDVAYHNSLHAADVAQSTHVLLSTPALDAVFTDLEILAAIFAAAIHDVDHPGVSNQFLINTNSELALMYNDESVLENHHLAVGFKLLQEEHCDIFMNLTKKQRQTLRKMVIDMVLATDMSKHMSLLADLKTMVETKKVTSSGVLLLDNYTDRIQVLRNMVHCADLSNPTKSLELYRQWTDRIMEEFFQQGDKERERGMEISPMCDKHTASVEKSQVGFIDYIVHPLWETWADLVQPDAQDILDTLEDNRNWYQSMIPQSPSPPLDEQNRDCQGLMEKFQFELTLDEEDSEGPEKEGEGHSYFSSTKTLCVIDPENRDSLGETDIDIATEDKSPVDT
Procedure, shortened: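 Cell-based read-out of cAMP via a modified cyclic nucleotide-gated channel and membrane potential dye (535/590 nm) in HEK293 cells expressing PDE4 endogenously. Compounds tested up to 22.9 uM final; 100 uM RO 20-1724 reference.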

[16] = target: Dual specificity protein kinase CLK4 (Homo sapiens) (UniProt Q9HAZ1); assay: qHTS Assay for Inhibitors of CDC-like Kinase 4 (ADP-FP Assay) (AID 1795); conditions: Transcreener ADP fluorescence polarization; series mostly up to 50 µM; further: on the % scale 0 is the no-effect control and ±100 the full control effect; nearly all actives have a fitted effect of over 60% in size
Procedure, shortened: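 Recombinant human Clk4 (6.25 nM) phosphorylated RS repeat peptide (100 uM) with 1 uM ATP in Tris pH 7.5/MgCl2/EGTA/DTT/Triton buffer for one hour. ADP was quantified by Transcreener competitive fluorescence polarization against an ADP calibration curve.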

[17] = target: Ubiquitin carboxyl-terminal hydrolase 1 (Homo sapiens) (UniProt O94782); assay: Inhibitors of USP1/UAF1: Pilot qHTS (AID 504865); conditions: purified USP1/UAF1, Ub-rhodamine cleavage fluorescence; series mostly up to 54.9 µM;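 further: rhodamine fluorescence freed from ubiquitin-rhodamine substrate followed over time; top concentration of the series differs between compounds; on the % scale 0 is the no-effect control and ±100 the full control effect; nearly all actives have a fitted effect of over 35% in size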
Ubiquitin carboxyl-terminal hydrolase 1 (Homo sapiens), sequence (O94782 whole entry, looked up): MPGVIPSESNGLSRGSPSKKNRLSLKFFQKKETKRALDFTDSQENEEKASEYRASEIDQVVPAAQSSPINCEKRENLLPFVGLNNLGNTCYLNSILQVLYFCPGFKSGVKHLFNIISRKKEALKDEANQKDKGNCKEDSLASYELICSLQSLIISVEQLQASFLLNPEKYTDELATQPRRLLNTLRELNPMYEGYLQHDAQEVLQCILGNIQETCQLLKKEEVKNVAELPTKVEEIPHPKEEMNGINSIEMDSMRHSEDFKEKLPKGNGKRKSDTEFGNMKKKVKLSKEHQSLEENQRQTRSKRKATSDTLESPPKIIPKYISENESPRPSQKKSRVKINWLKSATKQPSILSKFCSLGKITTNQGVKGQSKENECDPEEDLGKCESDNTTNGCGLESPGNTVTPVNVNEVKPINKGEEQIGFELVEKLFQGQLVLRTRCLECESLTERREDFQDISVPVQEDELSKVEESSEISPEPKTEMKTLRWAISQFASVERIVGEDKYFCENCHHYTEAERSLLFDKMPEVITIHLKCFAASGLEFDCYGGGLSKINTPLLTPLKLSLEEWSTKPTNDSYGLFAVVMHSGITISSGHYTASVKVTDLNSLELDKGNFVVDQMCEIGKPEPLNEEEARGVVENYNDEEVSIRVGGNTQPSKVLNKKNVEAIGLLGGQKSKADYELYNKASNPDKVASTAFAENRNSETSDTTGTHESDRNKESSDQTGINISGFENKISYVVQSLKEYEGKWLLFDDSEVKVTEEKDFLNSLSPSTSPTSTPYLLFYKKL
Procedure, shortened: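 USP1/UAF1 complex (1nM) preincubated with compound 15 min at room temperature, then Ub-Rho substrate (150nM final) added. Fluorescence read kinetically at 480/540 nm, 6 reads every 60 seconds. Buffer: 50mM HEPES pH 7.8, 0.5mM EDTA, 0.1 mg/ml BSA, 1mM TCEP, 0.01% Tween-20.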

Cn1cccc1C(=O)N1CCC2(CCCN(c3cccc(-c4ccccc4)c3)C2)CC1
active: Potency [3] 15.8 µM
inactive: Potency [1] > 11.4 µM | activity change, negative = inhibition [2] 7.29% | activity change, negative = inhibition [4] -13.3% | activity, negative = inhibition [5] 2.34% | Potency [6] > 46 µM | Potency [7] | outcome [8] | Potency [9] | Potency [10] | Potency [11] | Potency [12]

COc1ccc(Oc2ncc3ncc(=O)n(Cc4ccc(F)cc4)c3n2)cc1
inactive: Potency [1] > 11.4 µM | activity change, negative = inhibition [2] -18.4% | activity change, negative = inhibition [4] -10.2% | activity, negative = inhibition [5] -0.377% | Potency [13] > 9.22 µM | Potency [6] > 46 µM | Potency [14] | outcome [8] | Potency [9] | Potency [10]

COC(=O)N1CCC2(CC1)CCN(c1cccc(-c3ccccc3)c1)CC2
inactive: Potency [1] > 11.4 µM | activity change, negative = inhibition [2] -18.3% | Potency [3] | activity, negative = inhibition [5] 13% | Potency [6] > 46 µM | Potency [14] | Potency [15] | outcome [8] | Potency [9] | Potency [10] | Potency [11]

O=c1c(-c2ccc(F)cc2)nc2cnc(Nc3ccccc3)nc2n1Cc1cccs1
active: Potency [3] 2 µM
inactive: Potency [1] > 11.4 µM | activity change, negative = inhibition [2] -11.9% | Potency [13] > 9.22 µM | Potency [6] > 46 µM | Potency [14] | Potency [15] | outcome [8] | Potency [9] | Potency [12]

COC(=O)C1=C(C)NC(C)=C(C(=O)OCCSc2ccccc2)[C@@H]1C
active: Potency [3] 0.794 µM
inactive: Potency [13] > 46 µM | Potency [6] > 46 µM | Potency [7] | outcome [8] | Potency [9] | Potency [10]

O=c1c(-c2cc(F)cc(F)c2)nc2cnc(N3CCOCC3)nc2n1-c1ccccc1
active: Potency [3] 5.01 µM
inactive: Potency [1] > 11.4 µM | Potency [13] > 9.22 µM | Potency [6] > 46 µM | Potency [14] | Potency [15] | outcome [8] | Potency [9] | Potency [12]

COc1ccc(CNc2ncncc2-c2ccccc2C)c(OC)c1
active: Potency [3] 10 µM
inactive: Potency [1] > 11.4 µM | activity change, negative = inhibition [4] 5.66% | activity, negative = inhibition [5] -4.15% | Potency [13] > 46 µM | Potency [6] > 46 µM | Potency [14] | Potency [15] | Potency [7] | Potency [16] | Potency [17] | outcome [8] | Potency [9] | Potency [10] | Potency [11]

COc1cccc(-c2cc(NCc3ccc(OC)cc3OC)ncn2)c1
inactive: Potency [1] > 11.4 µM | activity change, negative = inhibition [4] -8.15% | activity, negative = inhibition [5] -9.18% | Potency [13] > 46 µM | Potency [6] > 46 µM | Potency [14] | Potency [15] | Potency [7] | Potency [16] | Potency [17] | outcome [8] | Potency [9] | Potency [10]
active: Potency [3] 2 µM

COc1ccc(Oc2ncc3nc(-c4cc(F)cc(F)c4)c(=O)n(C[C@H]4CCCO4)c3n2)cc1
inactive: Potency [1] > 11.4 µM | activity change, negative = inhibition [2] -5.29% | activity change, negative = inhibition [4] -11.6% | activity, negative = inhibition [5] -0.431% | Potency [13] > 9.22 µM | Potency [6] > 46 µM | Potency [14] | Potency [15] | Potency [16] | Potency [17] | outcome [8] | Potency [9] | Potency [10] | Potency [11] | Potency [12]

O=c1c(-c2ccc(Cl)cc2)nc2cncnc2n1Cc1ccccc1Cl
inactive: Potency [1] > 11.4 µM | activity change, negative = inhibition [2] 8.01% | activity change, negative = inhibition [4] -29.5% | activity, negative = inhibition [5] 13% | Potency [13] > 9.22 µM | Potency [6] > 46 µM | Potency [14] | Potency [15] | Potency [7] | outcome [8] | Potency [9] | Potency [10] | Potency [11] | Potency [12]

CN(C)c1ncc2nc(-c3ccc(Cl)cc3)c(=O)n(C[C@H]3CCCO3)c2n1
active: Potency [3] 3.98 µM
inactive: Potency [1] > 11.4 µM | activity change, negative = inhibition [2] 9.11% | activity change, negative = inhibition [4] 21.9% | activity, negative = inhibition [5] 11.6% | Potency [13] > 9.22 µM | Potency [6] > 46 µM | Potency [14] | Potency [15] | Potency [16] | Potency [17] | outcome [8]

COc1cccc(Cn2c(=O)c(-c3ccc(Cl)cc3)nc3cnc(N4CCNCC4)nc32)c1
inactive: Potency [1] > 11.4 µM | Potency [13] > 9.22 µM | Potency [6] > 46 µM | Potency [15] | Potency [7] | Potency [16] | Potency [17] | outcome [8] | Potency [10]
active: Potency [12] 39.3 µM

O=c1cnc2cnc(Oc3ccccc3)nc2n1C1CC1
active: Potency [3] 7.94 µM
inactive: Potency [1] > 11.4 µM | activity change, negative = inhibition [2] -14% | activity change, negative = inhibition [4] -5.78% | activity, negative = inhibition [5] -13.1% | Potency [13] > 9.22 µM | Potency [6] > 46 µM | Potency [14] | Potency [15] | Potency [16] | Potency [17] | outcome [8]

Cc1nc2cncnc2n(Cc2ccc(F)cc2)c1=O
active: Potency [3] 10 µM
inactive: Potency [1] > 11.4 µM | activity change, negative = inhibition [2] -6.19% | activity change, negative = inhibition [4] 9.35% | activity, negative = inhibition [5] -9.93% | Potency [13] > 9.22 µM | Potency [6] > 46 µM | Potency [14] | Potency [15] | Potency [16] | Potency [17] | outcome [8]

CC(=O)NCCNc1nc(-c2ccc(C(=O)N(C)C)cc2)nc2ccccc12
inactive: Potency [1] > 11.4 µM | activity change, negative = inhibition [2] 3.64% | Potency [3] | activity change, negative = inhibition [4] 9.74% | activity, negative = inhibition [5] 11.4% | Potency [13] > 46 µM | Potency [6] > 46 µM | Potency [14] | Potency [15] | Potency [16] | Potency [17] | outcome [8]
